Bioassay records: PubChem, National Center for Advancing Translational Sciences (NCATS)
PLK1 PBD block = PLK1 (human) polo-box domain binding inhibition; P53350; Plk1 PBD binding of FITC phosphopeptide, fluorescence polarization; Potency, µM, for inactives: max response, negative = inhibition, usual class: inhibitors; hit rate 2.8% among 360,000; AID 720504; note: series mostly up to about 57 µM; nearly all actives have a fitted effect of over 65% in size
VDR inhibitor = blocks the human vitamin D receptor; P11473; VDR-SRC2-3 peptide fluorescence polarization, 2 h; Potency, µM, for inactives: max response, negative = inhibition, usual class: inhibitors; hit rate 0.93% among 400,000; AID 504847
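Signal is fluorescence polarization, reporting how far test compounds block the interaction of VDR with the SRC2-3 coregulator peptide after a 2 h room-temperature incubation.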
Sfp inh = Sfp phosphopantetheinyl transferase inhibition; hit rate 3.5% among 310,000; Q9F4F7; Potency, µM, for the others: largest response in the series, negative = inhibition, most hits filed as inhibitors; Biochemical Sfp PPTase activity, qHTS;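 note: the enzyme is Sfp with the accession as filed and its product quenches rhodamine fluorescence; 0% = enzyme reaction without inhibitor and -100% = no enzyme wells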
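After 15 min at room temperature with compound, 15 nM Sfp received 5 uM rhodamine-CoA plus 12.5 uM BHQ-2-ybbR (50 mM Hepes pH 7.6, 10 mM MgCl2). Rate came from the fluorescence difference over 30 min, ex 525/em 598 nm.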
TrxR1 substrate = rat thioredoxin reductase 1 substrate activity; purified TrxR1 substrate turnover, NADPH consumption readout; Potency, µM (highest dose often 114 µM), for the others: at the top dose activity change, negative = substrate turnover; hit rate 0.01% among 390,000; AID 588456; note: nearly all actives have a fitted effect of over 50% in size
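Rat TrxR1, dispensed at 90 nM, was prereduced with 400 uM NADPH (final) for 5 min at ~22 deg C, then incubated with compound 15 min before 400 uM selenite. A first-read NADPH fluorescence drop versus no-compound background flagged substrates.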
IDH1 R132H inh = inhibitors of human mutant IDH1 R132H; O75874; IDH1-R132H enzyme, NADPH consumption, diaphorase/resazurin fluorescence; Potency, µM (doses to about 76.6 µM), for inactives: at the highest dose activity change, negative = inhibition, usual class: inhibitors; hit rate 0.093% among 390,000; AID 602179; note: nearly all actives have a fitted effect of over 65% in size
Target sequence (O75874 whole entry R132H, stated change not applied): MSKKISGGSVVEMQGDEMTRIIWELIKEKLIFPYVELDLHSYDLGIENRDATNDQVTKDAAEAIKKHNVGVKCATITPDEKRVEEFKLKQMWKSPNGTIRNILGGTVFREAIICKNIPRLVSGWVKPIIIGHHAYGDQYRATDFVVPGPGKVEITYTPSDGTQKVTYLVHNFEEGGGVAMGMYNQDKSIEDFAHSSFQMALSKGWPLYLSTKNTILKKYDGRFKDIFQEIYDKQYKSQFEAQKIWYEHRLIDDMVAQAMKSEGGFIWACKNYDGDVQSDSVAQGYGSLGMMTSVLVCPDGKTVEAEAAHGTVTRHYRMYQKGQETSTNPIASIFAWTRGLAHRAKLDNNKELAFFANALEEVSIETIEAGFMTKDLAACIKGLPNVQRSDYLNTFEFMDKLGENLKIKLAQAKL
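IDH1-R132H (0.5 ug/mL) preincubated 30 min with compound, then NADPH (0.016 mM) and alpha-KG (2 mM) added; 80 min at RT, pH 7.5. Remaining NADPH coupled via diaphorase/resazurin to fluorescence (540/590 nm); concentration-response curves normalized to no-enzyme control.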
rTrxR1 inhibitor = blocks rat thioredoxin reductase 1; O89049; recombinant rTrxR1, NADPH fluorescence consumption, selenite substrate; Potency, µM (highest dose often 114 µM), inactives show top-dose activity change, negative = inhibition, usual class: inhibitors; hit rate 1% among 390,000; AID 588453; note: nearly all actives have a fitted effect of over 65% in size
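Rat TrxR1 (90 nM in the dispensed reagent) was pre-reduced with 400 uM NADPH for 5 min at room temperature, then incubated with compound for 15 min. After 400 uM selenite was added, NADPH fluorescence (Ex 340/Em 450 nm) was followed for 8 min.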
* = called active by the depositor; i = inactive; ? = inconclusive; . = no result given; ! = not active in a repeat; [ ] = remark or other dose. Most compounds without a hit are left out; they make up all but 5.2% or so of the library. Calls come from the whole dose curve; as a rule, active = well fitted curve in the direction sought with a large enough effect; inconclusive = small, poorly fitted or top-dose-only effect, or another doubt; inactive = no such curve, though single readings can be large; an effect the other way counts as inactive or inconclusive. Unless noted, % is set by controls: 0 for no effect and ±100 for the full control effect; potency is the fitted concentration of half-maximal effect.

SMILES	PLK1 PBD block	VDR inhibitor	Sfp inh	TrxR1 substrate	IDH1 R132H inh	rTrxR1 inhibitor
Cn1c(SCC(=O)c2ccccc2)nnc1-c1cccc(N)c1	24µM*	-6%	11%	6%[57.1 µM]	-3%	8%[57.1 µM]
CN(C)CC(C(=O)c1ccccc1)c1ccccc1 (configuration not stated)	-11%	50µM*	-14%	6%	7%	?
c1ccc(COc2ccccc2CNC2CCCC2)cc1	-12%	8%	-4%	1%[57.1 µM]	-5%	20%[57.1 µM]
O=C(CC(C(=O)O)n1ccnc1)c1ccc(Cl)cc1 (configuration not stated)	.	.	.	1%	.	1.8µM*
Cc1ccc(C(=O)Nn2c(O)c(C=C3N=c4ccccc4=N3)sc2=S)cc1	-17%	-14%	50µM*	5%	8%	5%
CC(=O)N(C)C1=C(N2CCOCC2)C(=O)c2ccccc2C1=O	-9%	10%	5%	-14%	10%	-16%
COC(=O)c1ccccc1NC(=O)C1CCCC1	-11%	5%	10%	-6%	1%	16%[57.1 µM]
CC(=O)c1cccc(-c2ccnc3c2CC(C(=O)NCc2ccco2)O3)c1 (configuration not stated)	-22%	.	.	.	.	.
O=C(/C=C/c1ccc(Br)o1)Nc1nccs1	21µM*	-9%	?	1%	9%	28µM*
COc1ccc2[nH]c(=O)c(CN(Cc3cccnc3)Cc3nnnn3CC3CCCO3)cc2c1 (configuration not stated)	0%	8%	79µM*	21%	-4%	1%
O=Cc1ccc(O)cc1	.	.	.	-7%	.	-8%
CCOC(=O)c1c(C)nc(C)c(C(=O)OCC)c1-c1ccc(O)c(OC)c1	6.7µM*	?	32µM*	-7%[57.1 µM]	-9%	-16%[57.1 µM]
CCCOc1ccc(-c2nn(-c3ccccc3)cc2/C=C2\SC(N)=NC2=O)cc1	7%	1%	-4%	25%	8%	9%[57.1 µM]
COc1ccccc1NC(=O)N1CC=C(c2c[nH]c3ccccc23)CC1	.	-18%	.	-8%	.	-34%
O=C(O)c1ccc(S(=O)(=O)c2ccc3c(c2)C(=O)N(NC(=O)c2ccc(O)cc2)C3=O)cc1	-24%	-2%	17%	6%	1%	13%[57.1 µM]
O=C(O)C1=CC[C@@H](c2ccc(Cl)cc2)N(S(=O)(=O)c2ccc(Cl)cc2)[C@H]1c1cccc(Cl)c1	30µM*	-6%	.	6%[57.1 µM]	-10%	2%[57.1 µM]
CN(C)/C=C(\C#N)S(=O)(=O)c1ccccc1	-21%	-3%	27%	-2%	-8%	10%
CCCN1C(=O)c2ccccc2NC1c1ccc(OC)c(COc2cccc(C)c2C)c1 (configuration not stated)	.	0%	.	37%	.	47%
Cc1ccc(NC(=O)CSc2nc3ccccc3c3nc(CCc4c(C)n[nH]c4C)nn23)c(C)c1	.	2%	.	0%[57.1 µM]	-13%	16%[57.1 µM]
O=[N+]([O-])c1ccc(N2CCN(c3ccc(O)cc3)CC2)cn1	-13%	11%	56µM*	7%[57.1 µM]	3%	6%[57.1 µM]
CCCn1c2ccccc2c2cnn(CC(=O)NC3CCCCC3)c(=O)c21	-5%	3%	-7%	17%	1%	30%
Cc1ccc(-c2nc(C(=O)NC3CCCCCC3)no2)cc1	9.5µM*	79µM*	.	-7%[57.1 µM]	-7%	-3%[57.1 µM]
Cc1cccc(C(=O)NNS(=O)(=O)c2ccccc2[N+](=O)[O-])c1	?	0%	6%	2%[57.1 µM]	0%	2%[57.1 µM]
COc1ccc(N2CCN(C(=O)C3CCN(S(=O)(=O)c4cccs4)CC3)CC2)cc1	17µM*	?	19%	5%[57.1 µM]	5%	8%[57.1 µM]
O=C(CSc1ccc(Br)cc1)NC1CCS(=O)(=O)C1 (configuration not stated)	17µM*	?	.	-3%	1%	33%
SMILES	PLK1 PBD block	VDR inhibitor	Sfp inh	TrxR1 substrate	IDH1 R132H inh	rTrxR1 inhibitor
Cc1cc(C(=O)C(C)OC(=O)c2cnccn2)c(C)n1-c1ccccc1 (configuration not stated)	-1%	-10%	.	-7%	2%	-4%
CC(C)Cn1c(N)c(C(=O)COC(=O)c2cc(-c3ccco3)nc3ccccc23)c(=O)n(C)c1=O	?	?	20µM*!	14%	-3%[38.3 µM]	2.8µM*
Cc1nnc(NNS(=O)(=O)c2ccc(Cl)cc2)[nH]c1=O	-15%	-10%	45µM*	2%	4%	25%
Nc1nonc1C(=O)NCCN=Cc1ccccc1O	-8%	1%	89µM*	-5%	0%	-7%
Cc1cccc(-c2cc3nc(C)cc(C)n3n2)c1	21µM*	-1%	0%	10%[57.1 µM]	15%	17%[57.1 µM]
CC(=O)C1=C(C)OC2(O)c3ccccc3C(=O)C12O (configuration not stated)	-12%	1.6µM*	?	-5%	-7%	6%
O=C1OC(c2ccccc2)=NC12CC2c1ccc(Cl)cc1 (configuration not stated)	1.9µM*	25µM*	?	-2%	3%	7.9µM*
Cc1ccc2cc(CN(Cc3ccco3)S(=O)(=O)c3c(C)ccc4nsnc34)c(=O)[nH]c2c1	-24%	-27%	16µM*	-4%	0%	13µM*
CCOc1ccccc1NC(=O)C(NCCc1ccc(OC)cc1)c1ccccc1 (configuration not stated)	5%	1%	?	7%	1%	19%
Cn1nnnc1SCC1=C(C(=O)O)N2C(=O)C(NC(=O)C3CC3c3ccccc3)C2SC1 (configuration not stated)	?	?	?	-2%	8%	?
CCc1ccc(S(=O)(=O)Nc2cc3c(cc2C)n(C)c(=O)c(=O)n3C)cc1	.	-1%	.	3%[57.1 µM]	65%	17%[57.1 µM]
COc1cc(C(=O)NC(=S)Nc2ccccc2N2CCOCC2)cc(OC)c1OC	-4%	-2%	35µM*	-3%	2%	1%
Nc1ncnc2c1ncn2COC(CO)CO	.	4%	.	3%	.	22%
NC[C@H]1O[C@@H](n2cnc3c(N)ncnc32)[C@H](O)[C@@H]1O	.	-5%	.	2%[57.1 µM]	.	24%[57.1 µM]
Clc1ccc(-c2csc3ncnc(Sc4nnnn4C4CC4)c23)cc1	.	.	.	8%[0.0914 µM]	.	7%
CC(=O)Nc1nonc1-c1nnc(SCc2ccc(F)cc2)n1C	.	14%	.	3%	-7%	5%
O=C1CCCc2[nH]c(=O)c(C(=O)NCc3ccccc3)cc21	.	.	.	-9%	.	2%
Cc1ccc(S(=O)(=O)N(CCC(=O)NCC(c2ccccc2)N(C)C)c2ccccc2)cc1 (configuration not stated)	2%	-15%	.	-3%	7%	-7%
CC(=O)NC(c1ccccc1)c1cc(Cl)c2cccnc2c1O (configuration not stated)	-14%	17%	1%	-10%	-1%	-15%
COc1ccc(NC(=O)c2cc([N+](=O)[O-])ccc2NC(=O)CNCc2ccccn2)c(OC)c1	?	32µM*	45µM*	-14%	11%	15%[57.1 µM]
COc1ccc(OCC(=O)N/N=C\c2ccco2)cc1	-5%	-16%	5%	-2%	-1%	12%[57.1 µM]
COc1ccc(N2CCN(C(=O)CNC(=O)c3ccc4ccccc4c3)CC2)cc1	-2%	?	.	4%	-3%	11%
COc1cccc(OC)c1NC(=O)CN1CCN(C)CC1	-5%	10%	79µM*	3%[57.1 µM]	16%	5%[57.1 µM]
Cc1cc(C)cc(NS(=O)(=O)c2ccc3c(c2)C(C)(C)C(=O)N3C)c1	27µM*	-21%	0%	0%[57.1 µM]	-2%	0%[57.1 µM]
